About 2,000 (36%) of roughly 5,500 compounds were called active. Not shown: some 18% with an inconclusive outcome. Rule as the data show it: active = normalized growth mostly below about 0.91 (no sharp cut-off); inconclusive = no clear call, values can overlap the other calls; inactive = mostly above about 0.92. Some of the results follow.
Assay: chemical genetic growth profiling, strain panel (AID 1159580);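 also: tested at 20 µM; growth read once vehicle control cultures reached saturation at 30 °C; 1 = growth at the plate median or of vehicle wells; lower values mean less growth of the strain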
Conditions: S. cerevisiae deletion strains, growth OD

Measured: normalized growth

CC(=O)O[C@@H]1CC2C(C)(C)C(=O)C3OC3[C@]2(C)C2CC[C@@]3(C)[C@H](c4ccoc4)OC(=O)C4OC43[C@@]21C (some centres not stated)
active: locus YKL085W, strain MDH1 (second series), active compounds read low 1.13 [resistant] | locus YKL085W, strain MDH1, active compounds read low 1.13 [resistant]
inactive: locus YAL021C, strain ccr4, active compounds read low 0.988 | locus YAL026C, strain drs2, active compounds read low 0.984 | locus YAL030W, strain snc1, active compounds read low 0.993 | locus YBL061C, strain skt5, active compounds read low 0.97 | locus YBR009C, strain hhf1, active compounds read low 0.981 | locus YBR021W, strain FUR4, active compounds read low 0.964 | locus YBR023C, strain chs3, active compounds read low 0.982 | locus YBR171W, strain sec66, active compounds read low 0.966 | locus YBR229C, strain ROT2, active compounds read low 0.994 | locus YBR231C, strain swc5, active compounds read low 0.975 | locus YBR279W, strain paf1, active compounds read low 0.988 | locus YCL011C, strain gbp2, active compounds read low 0.993 | locus YCL016C, strain dcc1, active compounds read low 0.991 | locus YCL029C, strain bik1, active compounds read low 1 | locus YCL061C, strain MRC1, active compounds read low 0.988 | locus YCL069W, strain vba3, active compounds read low 0.982 | locus YCR088W, strain abp1, active compounds read low 0.987 | locus YDL005C, strain med2, active compounds read low 0.971 | locus YDL035C, strain GPR1, active compounds read low 1.01 | locus YDL040C, strain nat1, active compounds read low 0.972 | locus YDL074C, strain BRE1, active compounds read low 0.994 | locus YDL101C, strain DUN1, active compounds read low 1.01 | locus YDL185W, strain tfp1, active compounds read low 0.999 | locus YDL192W, strain arf1, active compounds read low 1.01 | locus YDR001C, strain nth1, active compounds read low 0.986 | locus YDR069C, strain doa4, active compounds read low 0.993 | locus YDR101C, strain arx1, active compounds read low 1.01 | locus YDR137W, strain rgp1, active compounds read low 1 | locus YDR150W, strain NUM1, active compounds read low 1.01 | locus YDR159W, strain sac3, active compounds read low 0.941 | locus YDR162C, strain NBP2, active compounds read low 1.02 | locus YDR195W, strain ref2 0.978 | locus YDR297W, strain sur2, active compounds read low 0.983 | locus YDR318W, strain mcm21, active compounds read low 0.997 | locus YDR334W, strain swr1, active compounds read low 0.972 | locus YDR335W, strain msn5, active compounds read low 0.987 | locus YDR388W, active compounds read low 1 | locus YDR392W, strain spt3, active compounds read low 0.966 | locus YDR502C, strain sam2, active compounds read low 0.992 | locus YEL003W, strain gim4, active compounds read low 0.979 | locus YEL037C, strain rad23, active compounds read low 0.974 | locus YEL061C, strain CIN8 (second series), active compounds read low 0.983 | locus YER015W, strain faa2, active compounds read low 0.992 | locus YER016W, strain bim1, active compounds read low 0.987 | locus YER110C, active compounds read low 1 | locus YER111C, strain swi4, active compounds read low 0.976 | locus YER155C, strain BEM2 (second series), active compounds read low 0.986 | locus YER155C, strain BEM2, active compounds read low 0.996 | locus YER167W, strain BCK2, active compounds read low 1.01 | locus YFR010W, strain ubp6, active compounds read low 0.964 | locus YGL078C, strain dbp3, active compounds read low 0.997 | locus YGL086W, strain mad1, active compounds read low 1.03 | locus YGL167C, strain pmr1, active compounds read low 0.971 | locus YGL173C, strain kem1, active compounds read low 0.986 | locus YGL227W, strain vid30, active compounds read low 0.988 | locus YGL240W, strain doc1, active compounds read low 0.96 | locus YGL248W, strain PDE1, active compounds read low 1.01 | locus YGL253W, strain hxk2, active compounds read low 0.94 | locus YGR135W, strain pre9, active compounds read low 0.975 | locus YGR252W, strain gcn5, active compounds read low 0.928 | locus YHR013C, strain ard1, active compounds read low 0.969 | locus YHR027C, strain rpn1, active compounds read low 0.978 | locus YHR030C, strain SLT2, active compounds read low 0.988 | locus YHR079C, strain IRE1 (second series), active compounds read low 1 | locus YHR079C, strain IRE1, active compounds read low 1 | locus YHR094C, strain hxt1, active compounds read low 1 | locus YHR129C, strain ARP1, active compounds read low 1.01 | locus YHR142W, strain chs7, active compounds read low 0.965 | locus YHR200W, strain rpn10, active compounds read low 1 | locus YIL066C, strain RNR3, active compounds read low 1.01 | locus YIL073C, strain SPO22, active compounds read low 1.04 | locus YIL125W, strain kgd1, active compounds read low 0.996 | locus YIR030C, strain dcg1, active compounds read low 0.998 | locus YJL092W, strain hpr5, active compounds read low 0.981 | locus YJL095W, strain BCK1 (second series), active compounds read low 0.99 | locus YJL095W, strain BCK1, active compounds read low 1 | locus YJL115W, strain asf1, active compounds read low 0.982 | locus YJL129C, strain trk1, active compounds read low 0.965 | locus YJL134W, strain LCB3, active compounds read low 1.01 | locus YJL154C, strain vps35, active compounds read low 0.98 | locus YJL164C, strain tpk1, active compounds read low 1.03 | locus YJL166W, strain qcr8, active compounds read low 0.987 | locus YJL168C, strain set2, active compounds read low 0.996 | locus YJL187C, strain SWE1 (second series), active compounds read low 1 | locus YJL187C, strain SWE1, active compounds read low 0.993 | locus YJR066W, strain TOR1, active compounds read low 0.942 | locus YKL009W, strain mrt4, active compounds read low 1.08 | locus YKL068W, active compounds read low 1.01 | locus YKL160W, strain elf1, active compounds read low 1 | locus YKL190W, strain CNB1, active compounds read low 1.01 | locus YKR001C, strain vps1, active compounds read low 0.989 | locus YKR026C, strain gcn3, active compounds read low 0.977 | locus YKR091W, strain srl3, active compounds read low 0.982 | locus YLL001W, strain dnm1, active compounds read low 0.991 | locus YLL026W, active compounds read low 0.988 | locus YLL041C, strain sdh2, active compounds read low 0.981 | locus YLR027C, strain aat2, active compounds read low 0.962 | locus YLR039C, strain RIC1, active compounds read low 1.06 | locus YLR058C, strain SHM2, active compounds read low 1.01 | locus YLR102C, strain apc9, active compounds read low 1 | locus YLR113W, strain HOG1, active compounds read low 0.999 | locus YLR221C, strain rsa3, active compounds read low 0.964 | locus YLR258W, strain gsy2, active compounds read low 0.99 | locus YLR262C, strain YPT6 (second series), active compounds read low 0.994 | locus YLR268W, strain sec22, active compounds read low 1.01 | locus YLR320W, strain mms22, active compounds read low 0.966 | locus YLR342W, strain FKS1, active compounds read low 0.985 | locus YLR357W, strain rsc2, active compounds read low 0.953 | locus YLR370C, strain arc18, active compounds read low 0.971 | locus YLR371W, strain rom2, active compounds read low 0.997 | locus YLR384C, strain iki3, active compounds read low 0.993 | locus YLR418C, strain cdc73, active compounds read low 0.979 | locus YML016C, strain PPZ1, active compounds read low 1.01 | locus YML032C, strain rad52, active compounds read low 1.01 | locus YML120C, strain ndi1, active compounds read low 0.992 | locus YML124C, strain tub3, active compounds read low 1 | locus YMR058W, strain fet3, active compounds read low 0.986 | locus YMR078C, strain ctf18, active compounds read low 1.01 | locus YMR125W, strain sto1, active compounds read low 0.999 | locus YMR129W, active compounds read low 0.987 | locus YMR205C, strain PFK2, active compounds read low 0.991 | locus YMR223W, strain ubp8, active compounds read low 0.998 | locus YMR231W, strain pep5, active compounds read low 0.95 | locus YMR307W, strain GAS1, active compounds read low 0.941 | locus YNL067W, strain RPL9B, active compounds read low 0.997 | locus YNL071W, strain lat1, active compounds read low 0.99 | locus YNL183C, strain NPR1, active compounds read low 0.963 | locus YNL209W, strain ssb2, active compounds read low 0.998 | locus YNL233W, strain BNI4, active compounds read low 1.03 | locus YNL248C, strain rpa49, active compounds read low 0.973 | locus YNL250W, strain rad50, active compounds read low 0.983 | locus YNL271C, strain bni1, active compounds read low 1 | locus YNL298W, strain CLA4, active compounds read low 1 | locus YNL307C, strain MCK1, active compounds read low 0.993 | locus YNL322C, strain KRE1 (second series), active compounds read low 0.978 | locus YNL322C, strain KRE1, active compounds read low 1.01 | locus YNR049C, strain mso1, active compounds read low 0.976 | locus YNR052C, strain pop2, active compounds read low 0.996 | locus YOL012C, strain htz1 0.75 | locus YOL147C, strain pex11, active compounds read low 1.01 | locus YOR001W, strain rrp6, active compounds read low 0.97 | locus YOR061W, strain CKA2, active compounds read low 1 | locus YOR069W, strain VPS5, active compounds read low 1 | locus YOR070C, strain gyp1, active compounds read low 0.975 | locus YOR080W, strain dia2, active compounds read low 0.971 | locus YOR083W, strain WHI5, active compounds read low 1.01 | locus YOR106W, strain vam3, active compounds read low 0.994 | locus YOR136W, strain idh2, active compounds read low 0.997 | locus YOR144C, strain elg1, active compounds read low 1.02 | locus YOR184W, strain ser1, active compounds read low 1.01 | locus YOR231W, strain MKK1, active compounds read low 0.986 | locus YOR265W, strain rbl2, active compounds read low 0.981 | locus YOR270C, strain vph1, active compounds read low 0.922 | locus YOR290C, strain snf2, active compounds read low 0.994 | locus YOR316C, strain cot1, active compounds read low 1 | locus YPL051W, strain arl3, active compounds read low 0.986 | locus YPL078C, strain atp4, active compounds read low 0.994 | locus YPL106C, strain sse1, active compounds read low 0.989 | locus YPL240C, strain hsp82, active compounds read low 0.981 | locus YPL256C, strain CLN2, active compounds read low 0.984 | locus YPR119W, strain clb2, active compounds read low 0.996 | locus YPR141C, strain kar3, active compounds read low 1.01 | locus YPR163C, strain tif3, active compounds read low 0.999 | locus YPR167C, strain met16, active compounds read low 0.998 | strain wtn01, active compounds read low 1

— PubChem BioAssay AID1159580 (chemical genetic matrix, 2015)
